In this experiment the target is Helicase protein MOM1 (UniProt Q9M658). The experiment is described as follows: mass-spectrometry hit list; affinity purification or IP with mass spectrometry.
UniProt Q9M658, sequence (Q9M658 whole entry): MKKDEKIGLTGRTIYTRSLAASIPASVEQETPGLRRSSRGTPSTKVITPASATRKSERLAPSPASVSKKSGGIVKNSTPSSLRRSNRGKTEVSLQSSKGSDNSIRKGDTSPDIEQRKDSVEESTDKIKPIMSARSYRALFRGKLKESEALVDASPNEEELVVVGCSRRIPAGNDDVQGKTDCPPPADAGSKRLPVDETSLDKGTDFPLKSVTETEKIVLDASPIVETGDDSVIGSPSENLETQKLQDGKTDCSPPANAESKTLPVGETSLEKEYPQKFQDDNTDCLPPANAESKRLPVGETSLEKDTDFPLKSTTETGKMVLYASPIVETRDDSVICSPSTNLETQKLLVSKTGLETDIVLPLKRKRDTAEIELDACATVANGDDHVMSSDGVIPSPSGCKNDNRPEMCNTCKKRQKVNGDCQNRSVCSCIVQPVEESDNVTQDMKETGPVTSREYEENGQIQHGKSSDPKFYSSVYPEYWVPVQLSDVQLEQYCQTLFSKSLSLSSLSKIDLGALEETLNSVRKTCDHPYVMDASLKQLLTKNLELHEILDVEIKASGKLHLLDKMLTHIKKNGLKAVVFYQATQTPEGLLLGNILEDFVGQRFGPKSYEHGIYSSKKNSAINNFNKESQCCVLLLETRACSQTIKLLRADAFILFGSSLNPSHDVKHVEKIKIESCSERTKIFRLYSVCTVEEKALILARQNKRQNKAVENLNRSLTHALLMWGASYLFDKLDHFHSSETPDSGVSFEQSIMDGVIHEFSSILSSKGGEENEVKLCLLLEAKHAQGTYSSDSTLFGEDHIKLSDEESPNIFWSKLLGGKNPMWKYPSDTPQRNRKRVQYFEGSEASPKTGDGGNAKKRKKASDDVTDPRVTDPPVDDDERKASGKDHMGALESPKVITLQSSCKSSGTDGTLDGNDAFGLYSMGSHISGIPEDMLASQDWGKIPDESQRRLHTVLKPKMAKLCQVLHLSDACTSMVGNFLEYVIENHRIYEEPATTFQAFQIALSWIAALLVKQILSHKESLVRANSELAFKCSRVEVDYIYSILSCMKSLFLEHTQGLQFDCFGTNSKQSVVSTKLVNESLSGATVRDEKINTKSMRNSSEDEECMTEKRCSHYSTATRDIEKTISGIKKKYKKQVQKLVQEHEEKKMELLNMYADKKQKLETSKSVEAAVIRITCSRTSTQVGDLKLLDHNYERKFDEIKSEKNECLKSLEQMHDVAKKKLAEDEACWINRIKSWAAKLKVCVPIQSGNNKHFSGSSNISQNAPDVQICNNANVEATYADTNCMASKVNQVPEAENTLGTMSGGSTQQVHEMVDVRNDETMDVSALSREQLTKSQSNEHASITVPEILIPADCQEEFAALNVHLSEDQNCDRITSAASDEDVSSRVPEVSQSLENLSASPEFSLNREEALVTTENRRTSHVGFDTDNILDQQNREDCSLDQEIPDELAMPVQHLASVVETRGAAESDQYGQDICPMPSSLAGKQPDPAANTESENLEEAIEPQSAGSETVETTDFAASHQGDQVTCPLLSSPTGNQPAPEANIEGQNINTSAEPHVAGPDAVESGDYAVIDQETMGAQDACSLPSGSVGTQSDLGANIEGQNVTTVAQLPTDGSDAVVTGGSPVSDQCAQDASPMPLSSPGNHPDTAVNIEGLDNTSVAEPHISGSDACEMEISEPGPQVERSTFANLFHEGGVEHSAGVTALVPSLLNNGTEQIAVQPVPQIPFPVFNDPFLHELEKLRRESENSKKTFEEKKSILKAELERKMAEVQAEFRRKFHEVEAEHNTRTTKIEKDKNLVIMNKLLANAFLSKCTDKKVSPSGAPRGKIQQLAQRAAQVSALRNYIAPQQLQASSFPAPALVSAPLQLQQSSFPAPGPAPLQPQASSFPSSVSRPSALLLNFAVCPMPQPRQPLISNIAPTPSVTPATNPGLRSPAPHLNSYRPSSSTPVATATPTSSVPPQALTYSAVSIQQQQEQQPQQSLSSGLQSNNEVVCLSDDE
With Protein MICRORCHIDIA 6, Q56Y74, the “listed as a hit” value is recorded as “yes”.

As for Protein MICRORCHIDIA 1, Q84WV6, the “listed as a hit” value is listed as “yes”.

Take “DNA-directed RNA polymerase V subunit 1, Q5D869”: the “listed as a hit” value is on record as “yes”.

As for “DNA-directed RNA polymerases IV and V subunit 2, Q9LK40”, the “listed as a hit” value is reported as “yes”.

For the substance “Chromatin remodeling ATPase BRAHMA, Q6EVK6”, the “listed as a hit” value is “yes”.

With “Structural maintenance of chromosomes flexible hinge domain-containing protein GMI1, F4KFS5”, the “listed as a hit” value is recorded as “yes”.

For the substance E4 SUMO-protein ligase PIAL2, F4JYG0, the “listed as a hit” value is reported as “yes”.

Turning to PHD finger-containing protein 1, B3H578, the “listed as a hit” value was “yes”.

For the substance “Protein DEFECTIVE IN MERISTEM SILENCING 3, Q94A79”, the “listed as a hit” value is given as “yes”.

Take “Lysine-specific demethylase JMJ14, Q8GUI6”: the “listed as a hit” value is listed as “yes”.

“Probable inactive lysine-specific demethylase JMJ19, Q8L7T6”: the “listed as a hit” value was “yes”.

On to “Protein RNA-directed DNA methylation 3, F4JW79”, for which the “listed as a hit” value was “yes”.

Consider “E4 SUMO-protein ligase PIAL1, A0A0A7EPL0”, for which the “listed as a hit” value is “yes”.

On to “ASI1-immunoprecipitated protein 3, Q8RXT5”, for which the “listed as a hit” value is listed as “yes”.

As for “Chromatin structure-remodeling complex protein SYD, F4IHS2”, the “listed as a hit” value is recorded as “yes”.

The values above are taken from PMC10338684.
